Inconclusive results are not listed. Where a call stands in place of a potency, no number is given. Calls of active or inactive are those of the source. Calls follow the shape of the dose curve; as a rule, active = well fitted curve in the direction sought with a large enough effect; inconclusive = small, poorly fitted or top-dose-only effect, or another doubt; inactive = no such curve, though single readings can be large; an effect the other way counts as inactive or inconclusive.
Assay: qHTS for Inhibitors of ATXN expression: Validation of Cytotoxic Assay (AID 588349)
Details: cytotoxicity counter-screen for ATXN expression inhibitors, cell viability; series mostly up to 57.1 µM
Outline: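 Titrated compounds are added to cultured HEK293 cells, which are then held at 37 degrees C for 72 hr; loss of intracellular ATP, measured with CellTiter Glo, indicates toxicity.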
Potency is read from the fitted curve at half-maximal effect.

**Q.** Which Potency does the source give for Cc1nc2ccccn2c(=O)c1CCN1CCC(C(=O)c2ccc(F)cc2)CC1 here?
**A.** inactive

**Q.** Which Potency does the source give for CNC1(C)C2CCC(C2)C1(C)C (configuration not stated) here?
**A.** inactive

**Q.** For Cc1scc2c1N(C(=O)CN1CCN(C)CC1)c1ccccc1NC2=O, which Potency is on record?
**A.** inactive

**Q.** With CC[N+](C)(C)c1cccc(O)c1 as the compound, how does the Potency read?
**A.** inactive

**Q.** Which Potency does the source give for c1ccc2c(c1)CCCC2C1=NCCN1 (configuration not stated) here?
**A.** inactive

**Q.** Which Potency does the source give for C[C@]12CCC(=O)C=C1CC[C@@H]1[C@@H]2CC[C@@]2(C)[C@H]1CC[C@]2(O)C(=O)CO here?
**A.** inactive

**Q.** For Brc1c(NC2=NCCN2)ccc2nccnc12, which Potency is on record?
**A.** inactive

**Q.** Which Potency does the source give for COCCc1ccc(OCC(O)CNC(C)C)cc1 (configuration not stated) here?
**A.** inactive

**Q.** With O=C1CC2(CCCC2)CC(=O)N1CCCCN1CCN(c2ncccn2)CC1 as the compound, how does the Potency read?
**A.** inactive

**Q.** Which Potency does the source give for NS(=O)(=O)c1cc2c(cc1Cl)NC(C1CC3C=CC1C3)NS2(=O)=O (configuration not stated) here?
**A.** inactive

**Q.** With CCCCNc1c(C(=O)OCC)c(C)nc2c1cnn2CC as the compound, how does the Potency read?
**A.** inactive

**Q.** Which Potency does the source give for CCN1CCC[C@H]1CNC(=O)c1c(O)c(Cl)cc(Cl)c1OC here?
**A.** inactive

**Q.** Which Potency does the source give for CC(C)[N+](C)(CCOC(=O)C1c2ccccc2Oc2ccccc21)C(C)C here?
**A.** inactive

**Q.** With CN1C(=O)CC[C@H]1c1cccnc1 as the compound, how does the Potency read?
**A.** inactive

**Q.** With CC(C)COCC(CN(Cc1ccccc1)c1ccccc1)N1CCCC1 (configuration not stated) as the compound, how does the Potency read?
**A.** inactive

**Q.** With COc1ccc([C@@H]2Sc3ccccc3N(CCN(C)C)C(=O)[C@@H]2OC(C)=O)cc1 as the compound, how does the Potency read?
**A.** inactive

**Q.** Which Potency does the source give for CN(C)C(=O)Oc1cccc([N+](C)(C)C)c1 here?
**A.** inactive

**Q.** With NCCCNCCSP(=O)(O)O as the compound, how does the Potency read?
**A.** inactive

**Q.** For CCn1nc(C(=O)O)c(=O)c2cc3c(cc21)OCO3, which Potency is on record?
**A.** inactive

**Q.** For O=C(O)CN(CCOCCOCCN(CC(=O)O)CC(=O)O)CC(=O)O, which Potency is on record?
**A.** inactive

**Q.** For NC(N)=NC(=O)Cc1c(Cl)cccc1Cl, which Potency is on record?
**A.** inactive

**Q.** Which Potency does the source give for C#CCN(C)CCCOc1ccc(Cl)cc1Cl here?
**A.** inactive

**Q.** With N[C@@H](COP(=O)(O)O)C(=O)O as the compound, how does the Potency read?
**A.** inactive

**Q.** Which Potency does the source give for OCCN1CCN(CC/C=C2/c3ccccc3Sc3ccc(C(F)(F)F)cc32)CC1 here?
**A.** 28.2 µM (active)

**Q.** With CN(C)C(=O)Oc1ccc[n+](C)c1 as the compound, how does the Potency read?
**A.** inactive

**Q.** Which Potency does the source give for CSc1ccc(C(=O)c2[nH]c(=O)[nH]c2C)cc1 here?
**A.** inactive

**Q.** With CCn1cc(C(=O)O)c(=O)c2cc3c(cc21)OCO3 as the compound, how does the Potency read?
**A.** inactive

**Q.** With NC/C=C/C(=O)O as the compound, how does the Potency read?
**A.** inactive

**Q.** Which Potency does the source give for CCCN(CCC)C(=O)C(CCC(=O)O)NC(=O)c1ccccc1 (configuration not stated) here?
**A.** inactive

**Q.** Which Potency does the source give for O=C(O)CP(=O)(O)O here?
**A.** inactive

**Q.** For CCOC(=O)c1cnc2c(cnn2CC)c1NN=C(C)C, which Potency is on record?
**A.** inactive

**Q.** For CCc1c(C)[nH]c2c1C(=O)C(CN1CCOCC1)CC2 (configuration not stated), which Potency is on record?
**A.** inactive

**Q.** With NC(Cc1ccc(Cl)cc1)C(=O)O (configuration not stated) as the compound, how does the Potency read?
**A.** inactive

**Q.** For CN(C)CCOC(=O)COc1ccc(Cl)cc1, which Potency is on record?
**A.** inactive

**Q.** For C[N+](C)(C)CCOC(N)=O, which Potency is on record?
**A.** inactive

**Q.** With CN(C(=O)CCCOc1ccc2[nH]c(=O)ccc2c1)C1CCCCC1 as the compound, how does the Potency read?
**A.** inactive

Assay: qHTS for Inhibitors of ATXN expression: Validation (AID 588378); also: nearly all actives have a fitted effect of over 75% in size
Details: cell-based ATXN2 expression reporter assay, luminescence; series mostly up to 57.1 µM
Outline: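 Luciferase luminescence (Bright-Glo) from an ATXN2-FFLuc HEK293 line after 24 h compound exposure at 37 °C, preceded by a CellTiter-Fluor fluorescence viability read. Serial dilutions of a reference ATXN2 inhibitor and a luciferase inhibitor served as controls.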

**Q.** Which Potency does the source give for Cc1nc2ccccn2c(=O)c1CCN1CCC(C(=O)c2ccc(F)cc2)CC1 here?
**A.** inactive

**Q.** Which Potency does the source give for CNC1(C)C2CCC(C2)C1(C)C (configuration not stated) here?
**A.** inactive

**Q.** For Cc1scc2c1N(C(=O)CN1CCN(C)CC1)c1ccccc1NC2=O, which Potency is on record?
**A.** inactive

**Q.** With CC[N+](C)(C)c1cccc(O)c1 as the compound, how does the Potency read?
**A.** inactive

**Q.** For c1ccc2c(c1)CCCC2C1=NCCN1 (configuration not stated), which Potency is on record?
**A.** inactive

**Q.** With C[C@]12CCC(=O)C=C1CC[C@@H]1[C@@H]2CC[C@@]2(C)[C@H]1CC[C@]2(O)C(=O)CO as the compound, how does the Potency read?
**A.** inactive

**Q.** With Brc1c(NC2=NCCN2)ccc2nccnc12 as the compound, how does the Potency read?
**A.** inactive

**Q.** With COCCc1ccc(OCC(O)CNC(C)C)cc1 (configuration not stated) as the compound, how does the Potency read?
**A.** inactive

**Q.** With O=C1CC2(CCCC2)CC(=O)N1CCCCN1CCN(c2ncccn2)CC1 as the compound, how does the Potency read?
**A.** inactive

**Q.** With NS(=O)(=O)c1cc2c(cc1Cl)NC(C1CC3C=CC1C3)NS2(=O)=O (configuration not stated) as the compound, how does the Potency read?
**A.** inactive

**Q.** With CCCCNc1c(C(=O)OCC)c(C)nc2c1cnn2CC as the compound, how does the Potency read?
**A.** inactive

**Q.** With CCN1CCC[C@H]1CNC(=O)c1c(O)c(Cl)cc(Cl)c1OC as the compound, how does the Potency read?
**A.** inactive

**Q.** For CC(C)[N+](C)(CCOC(=O)C1c2ccccc2Oc2ccccc21)C(C)C, which Potency is on record?
**A.** inactive

**Q.** Which Potency does the source give for CN1C(=O)CC[C@H]1c1cccnc1 here?
**A.** inactive

**Q.** With CC(C)COCC(CN(Cc1ccccc1)c1ccccc1)N1CCCC1 (configuration not stated) as the compound, how does the Potency read?
**A.** inactive

**Q.** Which Potency does the source give for COc1ccc([C@@H]2Sc3ccccc3N(CCN(C)C)C(=O)[C@@H]2OC(C)=O)cc1 here?
**A.** inactive

**Q.** With CN(C)C(=O)Oc1cccc([N+](C)(C)C)c1 as the compound, how does the Potency read?
**A.** inactive

**Q.** With NCCCNCCSP(=O)(O)O as the compound, how does the Potency read?
**A.** inactive

**Q.** With CCn1nc(C(=O)O)c(=O)c2cc3c(cc21)OCO3 as the compound, how does the Potency read?
**A.** inactive

**Q.** Which Potency does the source give for O=C(O)CN(CCOCCOCCN(CC(=O)O)CC(=O)O)CC(=O)O here?
**A.** inactive

**Q.** Which Potency does the source give for NC(N)=NC(=O)Cc1c(Cl)cccc1Cl here?
**A.** inactive

**Q.** Which Potency does the source give for C#CCN(C)CCCOc1ccc(Cl)cc1Cl here?
**A.** inactive

**Q.** Which Potency does the source give for N[C@@H](COP(=O)(O)O)C(=O)O here?
**A.** inactive

**Q.** For OCCN1CCN(CC/C=C2/c3ccccc3Sc3ccc(C(F)(F)F)cc32)CC1, which Potency is on record?
**A.** 17.8 µM (active)

**Q.** With CN(C)C(=O)Oc1ccc[n+](C)c1 as the compound, how does the Potency read?
**A.** inactive

**Q.** Which Potency does the source give for CSc1ccc(C(=O)c2[nH]c(=O)[nH]c2C)cc1 here?
**A.** inactive

**Q.** For CCn1cc(C(=O)O)c(=O)c2cc3c(cc21)OCO3, which Potency is on record?
**A.** inactive

**Q.** With NC/C=C/C(=O)O as the compound, how does the Potency read?
**A.** inactive

**Q.** Which Potency does the source give for CCCN(CCC)C(=O)C(CCC(=O)O)NC(=O)c1ccccc1 (configuration not stated) here?
**A.** inactive

**Q.** Which Potency does the source give for O=C(O)CP(=O)(O)O here?
**A.** inactive

**Q.** For CCOC(=O)c1cnc2c(cnn2CC)c1NN=C(C)C, which Potency is on record?
**A.** inactive

**Q.** With CCc1c(C)[nH]c2c1C(=O)C(CN1CCOCC1)CC2 (configuration not stated) as the compound, how does the Potency read?
**A.** inactive

**Q.** For NC(Cc1ccc(Cl)cc1)C(=O)O (configuration not stated), which Potency is on record?
**A.** inactive

**Q.** With CN(C)CCOC(=O)COc1ccc(Cl)cc1 as the compound, how does the Potency read?
**A.** inactive

**Q.** For C[N+](C)(C)CCOC(N)=O, which Potency is on record?
**A.** inactive

**Q.** For CN(C(=O)CCCOc1ccc2[nH]c(=O)ccc2c1)C1CCCCC1, which Potency is on record?
**A.** inactive

Source: PubChem BioAssay (NCATS)
